Sampled rows, rich in hits. Any-hit rate of the full collection: about 13%.
MARV entry inh: qHTS for inhibitors of binding or entry into cells for Marburg Virus. Marburg virus pseudotyped entry inhibition, cell reporter. Potency, µM (highest dose often 37.8 µM), for the others: at the top dose activity change, negative = inhibition, actives largely listed as inhibitors. 1.8% of 300,000 active; calls by dose curve; tested in HEK293 cells; note: potency is the fitted concentration of half-maximal effect; % is set by controls: 0 for no effect and ±100 for the full control effect
FMDV inh: High Throughput Screening for Foot and Mouth Disease Virus Antivirals; FMDV antiviral cell-based qHTS; Potency, µM (top dose mostly 57.9 µM), without a hit: at the top dose activity change, negative = inhibition, hits mostly inhibitors; 1.2% of 410,000 active; AID 1159524, 2015; calls by dose curve; tested in HEK293T cells; note: read-out not given here; potency is the fitted concentration of half-maximal effect; % is set by controls: 0 for no effect and ±100 for the full control effect; nearly all actives have a fitted effect of over 45% in size
Cycloheximide cs: Cycloheximide Counterscreen for Small Molecule Inhibitors of Shiga Toxin; cell reporter, cycloheximide protein synthesis inhibition counterscreen; max response, %; 12% of 300,000 active; AID 2314, 2010; in the data active = max response mostly above about 13%, no sharp cut-off; inactive = mostly below about 14%; note: read at 38.3 µM for the half of the compounds with a filed dose; 0% is about no effect
HCV inhibitor: qHTS Assay for Inhibitors of Hepatitis C Virus (HCV); Potency, µM (doses to about 41.8 µM), for inactives: at the top dose activity change, negative = inhibition, actives largely listed as inhibitors; AID 651820, 2012; Huh7.5.1 HCVcc-Cre infection, luciferase reporter, 44 h; 3.4% of 340,000 active; active = well fitted inhibition curve with a large enough effect; inconclusive = small, poorly fitted or top-dose-only effect, or another doubt; inactive = no such curve, though single readings can be large or run the other way; note: potency is the fitted concentration of half-maximal effect; % is set by controls: 0 for no effect and ±100 for the full control effect
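Infectious HCV cell culture screen: compound-treated cells (1,000/well, pre-plated 4 h) are infected with HCVcc-Cre at roughly 0.5 moi and grown 44 h. Infection is quantified by luciferase signal after 15 min substrate incubation at room temperature.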
LASV entry inh: qHTS for Inhibitors of binding or entry into cells for Lassa Virus | 1.2% of 300,000 active | Lassa virus pseudotype entry inhibition, cell reporter | Potency, µM (titrated, usually from 37.9 µM), without a hit: at the highest dose activity change, negative = inhibition, hits mostly inhibitors; calls by dose curve; tested in HEK293 cells; note: potency is the fitted concentration of half-maximal effect; % is set by controls: 0 for no effect and ±100 for the full control effect; nearly all actives have a fitted effect of over 50% in size
Shiga inhibitor: A qHTS for Small Molecule Inhibitors of Shiga Toxin | inhibition, % at 38.7 µM | 9.2% of 290,000 active | Vero cells, Shiga toxin protein synthesis inhibition reporter; in the data active = inhibition mostly above about 28%, no sharp cut-off; inactive = mostly below about 43%; note: 0% is about no effect
* marks the source's active call; other numbers are inactive results; ? = inconclusive; . = no result given; [ ] = dose if it differs, or a comment.

SMILES	MARV entry inh	FMDV inh	Cycloheximide cs	HCV inhibitor	LASV entry inh	Shiga inhibitor
O=C(CSc1nnc(-c2ccc(F)cc2)o1)N1CCCC1	26.3%[46.1 µM]	0.0%	16.4*	-12.2%	.	33.6
Cc1cc(C(=O)N2CCc3ccccc32)n(-c2ccccc2)n1	.	-18.2%	-1.1	?	.	-3.1
Cc1nc(CC(=O)Nc2nccs2)cs1	?	1.8%	-1.8	34.5%	10.5%	-15.6
O=C(N/N=C/c1ccccc1OC(=O)N1CCOCC1)c1cccs1	18.2%[46.1 µM]	38.1%	35.1*	7.3%	11.3%	47.1
O=C(CCc1ccccc1)Nc1ccnn1C1CCN(C/C=C/c2ccccc2)CC1	.	-26.2%	-0.8	-21.2%	.	-6.0
O=C(NC1=NCCS1)c1ccccc1OCc1ccccc1Cl	.	-7.8%	-1.8	12.6µM*	.	11.0
ClCc1csc(-c2ccc(Cl)cc2)n1	-3.7%	3.5%	-0.9	24.6%	11.2%	18.3
C=C(C)COc1ccc(-c2n[nH]c(C)c2-c2ccc(Br)cc2)c(O)c1	?	.	-2.4	?	0.366µM*	-4.0
COc1cccc2sc(/N=C/N(C)C)nc12	?	-4.0%	10.4*	6.8%	12.9%[46.1 µM]	50.4*
COc1ccc(OC)c(N2C(=O)CC(Cc3ccc(Cl)cc3)C2=O)c1 (stereo not drawn)	13.4%	?	-2.5	-0.4%	-26.1%	12.8
CCOc1ccc2nc(N3CCC(C(=O)N4CCN(c5ccccn5)CC4)CC3)sc2c1	5.7%	14.1µM*	-0.4	6.31µM*	.	20.4
COc1ccc(CN2CC(C(=O)NCCc3ccccc3)CC2=O)cc1 (stereo not drawn)	7.0%	9.9%	-2.6	-10.4%	-0.6%	-2.3
C=CCc1ccccc1OCC(O)Cn1ccnc1C (stereo not drawn)	12.3%	0.0%	-2.1	?	-1.3%	22.1
N#Cc1c2ccc([N+](=O)[O-])cc2[n+]([O-])n1-c1ccccc1	.	.	.	1.58µM*	.	.
Cc1cc(Cl)ccc1OCCCC(=O)N1CCN(C(=O)c2ccco2)CC1	?	-22.6%	-0.4	?	3.0%	19.3
CN(C)c1ccc(N2C(=NC(=O)C3CCCO3)SC3CS(=O)(=O)CC32)cc1 (stereo not drawn)	.	38.3%	37.9*	12.8%	.	21.5
c1ccc(-n2nnc3cnccc32)cc1	10.6%	19.0%	23.6*	-20.3%	10.9%	24.0
Cc1cccc(C)c1OCc1cc(C(=O)N2CCCCCCC2)no1	?	12.7%	42.9*	9.7%	?	48.6*
Cc1ccc(CCNC(=O)C2CCC(=O)N(CC3CCCCC3)C2)cc1 (stereo not drawn)	17.0%	-7.5%	1.9	14.4%	2.1%	1.3
Cc1cnc(CNC(=O)c2ccc3oc(Cc4ccccc4)nc3c2)[nH]1	.	3.4%	21.1	4.2%	.	12.1
COc1cc(NC(=O)c2cccc(Cl)c2)c(OC)cc1NC(=O)CN1CCCCC1	?	-20.3%	-4.5	35.5µM*	-28.9%	7.4
CCOC(=O)C1CCN(S(=O)(=O)c2ccc(-c3nc4ccccc4s3)s2)CC1	?	19.1%	45.4*	25.4%	-4.1%	69.2*
CC(=O)c1ccc(N2CCN(CC(O)COC(c3ccccc3)c3ccccc3)CC2)cc1 (stereo not drawn)	?	-18.6%	-5.8	3.98µM*	0.4%[46.1 µM]	-3.8
COc1ccc(-c2ccc(-c3cc(=O)oc4cc(OC)c(OC)c(OC)c34)cc2)cc1F	.	-6.2%	30.0*	3.1%	.	78.9*
CCOC(=O)c1cnc(NCc2ccc(Cl)cc2)c2ccccc12	.	-15.7%	.	.	?	.
SMILES	MARV entry inh	FMDV inh	Cycloheximide cs	HCV inhibitor	LASV entry inh	Shiga inhibitor
COc1ccc(NC(=O)CSc2nc3ccsc3c(=O)n2CCCCCC(=O)O)cc1	20.1%[46.1 µM]	-0.9%	-16.2	13.2%	23.6%	-3.5
CCOc1ccc(N2CC(NC(=O)c3cccc4ccccc34)CC2=O)cc1 (stereo not drawn)	0.7%[46.1 µM]	-1.4%	.	-8.6%[8.37 µM]	1.4%	.
O=C(Nc1ccc2c(c1)OCCO2)c1ccc(Cl)c(Cl)c1	?	-2.0%	44.8*	-27.9%	?	83.9*
C/C(CS(=O)(=O)c1ccccc1)=N\O	-6.6%[46.1 µM]	-0.1%	-5.4	20.5%	10.2%	-11.3
CC1CCN(C(=O)CSc2nnc(NC(=O)Nc3ccccc3)s2)CC1	.	-20.0%	.	.	16.9%[46.1 µM]	.
Cc1cccc(-c2nnc(SCC(=O)N3CCCC3)o2)c1	7.0%[46.1 µM]	43.0%	19.1*	-11.5%	26.1%[46.1 µM]	92.5*
COc1ccc(C(=O)CSc2nc(C(C)(C)C)nc3ccccc23)cc1	.	?	6.2	3.98µM*	.	-3.7
CCC(C)n1c(SCc2ccc(C(C)(C)C)cc2)nc2ccsc2c1=O (stereo not drawn)	.	-26.7%	.	.	-1.5%[46.1 µM]	.
COc1ccc(CC(=O)c2cc(OC)c(OC)cc2CC(=O)O)cc1OC	-1.1%	-18.8%	-2.5	12.8%	2.9%	38.1
COc1ccc(-c2ccc(SCC(=O)c3ccccc3)nn2)cc1OC	-22.4%[46.1 µM]	-2.4%	22.0	?	-17.8%[46.1 µM]	24.0
O=[N+]([O-])c1ccc(NN=Cc2cc(Br)ccc2O)nc1	?	6.7%	.	?	?	.
CCOP(=O)(OCC)/C(C#N)=C/c1ccc([N+](=O)[O-])cc1	-1.6%[46.1 µM]	-8.5%	-0.7	24.2%	-0.5%[46.1 µM]	-10.1
CCc1ccccc1NC(=O)CCc1nc(-c2cccs2)no1	-0.6%	20.4%	20.3	-0.8%	6.9%	48.3*
O=[N+]([O-])c1cccnc1N1CCN(c2ccccc2F)CC1	8.0%	0.2%	18.0*	15.1%	-9.5%	26.5
CC(=O)c1c(C)[nH]c(C(=O)COC(=O)c2ccc3c(=O)n4c(nc3c2)CCC4)c1C	-2.5%	4.47µM*	-0.6	-2.7%	9.1%	-9.5
C/C(=N\NC(=O)c1nn(C)c(C)c1Br)c1ccc(NC(=O)C2CCCC2)cc1	.	32.4%	40.6*	?	.	107.2*
CCOC(=O)c1c(N)sc2c(NC(C)=O)cccc12	-5.3%	0.0%	13.9	17.8µM*	-15.9%	2.9
COc1ccc(C(=O)Cc2cc(OC)c(OC)cc2C(=O)c2ccccc2F)cc1OC	.	-11.6%	-1.1	10µM*	.	3.2
CCSc1nnc(NC(=O)CSc2nnc(CNC(=O)c3ccccc3F)o2)s1	-16.0%	-6.0%	2.3	0.1%	11.9%	-5.5
CCOC(=O)c1cnn(-c2ccccc2)c1-n1cccc1	2.9%	-22.1%	-5.2	?	-7.3%	-7.3
COc1ccc(C(=O)NCC(c2ccco2)S(=O)(=O)c2cccs2)cc1OC (stereo not drawn)	.	-16.1%	.	.	-7.2%[46.1 µM]	.
COC(=O)c1ccccc1NC(=O)COCc1cc(-c2cccs2)on1	.	-26.5%	.	.	10.8%[46.1 µM]	.
